The record followed here is PubChem BioAssay (NCI).

About 83,000 compounds went through this panel and 20% of them were active in at least one assay; those are over-represented in the sample as a whole.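 Activity criterion: percent growth below 10, measured after cells in 96-well plates were exposed to a single compound concentration for 48 hours.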 Unmarked numbers belong to inactive results. Activity calls are given as the source filed them.

Among the test systems are DU-145 prostate; MALME-3M melanoma; MDA-MB-231 breast; RXF 393 renal; SF-268 CNS; SF-295 CNS; SF-539 CNS; UACC-257 melanoma; HCT-15 colon; HT29 colon; SNB-75 CNS; SNB-19 CNS; U251 CNS; PC-3 prostate; SK-MEL-5 melanoma; LOX IMVI melanoma; SK-MEL-28 melanoma; UACC-62 melanoma; K-562 leukemia; M14 melanoma.
Holding throughout (assay): NCI-60 one-dose screen, 48 h (100 = growth as untreated, 0 = no growth, -100 = all killed)
What all share (details): 10 µM unless noted

On to `COc1ccc2cc(-c3ccc(C(=O)NN)c(C)n3)ccc2c1`, for which the growth in the experiment with DU-145 prostate is 103%; with MALME-3M melanoma, 92.5%; with MDA-MB-231 breast it was 97.4%; in the experiment with RXF 393 renal it was 113%; with SF-268 CNS it was 91.9%; in the experiment on SF-295 CNS, 99%. Also, the growth with SF-539 CNS was 103%; with UACC-257 melanoma, 99.6%; with HCT-15 colon, 99%; in the experiment with HT29 colon, 95%; in the experiment with SNB-75 CNS, 109%; in the experiment with SNB-19 CNS, 96.6%. Further, the growth in the experiment on U251 CNS was 98.9%; in the experiment with PC-3 prostate it was 93.3%; in the experiment on SK-MEL-5 melanoma, 102%; with LOX IMVI melanoma, 88.2%; in the experiment with SK-MEL-28 melanoma, 93.7%.

With `CCCCCCCCc1cc[n+](CC(=O)c2ccc(Br)cc2)cc1`, the growth with DU-145 prostate is 37%; in the experiment with MALME-3M melanoma, -25.4% (active); in the experiment with MDA-MB-231 breast, 13.8%; in the experiment on RXF 393 renal it was -24% (active); in the experiment on SF-268 CNS, 52.5%; in the experiment with SF-295 CNS, 34%. The growth in the experiment on UACC-257 melanoma was -61.2% (active); in the experiment on HCT-15 colon, 47%; in the experiment with HT29 colon, -88.9% (active); in the experiment on SNB-75 CNS, 50.5%; in the experiment with SNB-19 CNS it was 35.3%; in the experiment with U251 CNS, -85.2% (active). In addition, the growth in the experiment with PC-3 prostate was 10.2%; in the experiment on SK-MEL-5 melanoma, -93.5% (active); with UACC-62 melanoma, -32.9% (active); in the experiment with SK-MEL-28 melanoma, 32.9%.

As for `CC(=O)c1sc(-c2ccccc2)cc1N`, the growth in the experiment with DU-145 prostate is 102%; with MALME-3M melanoma it was 112%; in the experiment with MDA-MB-231 breast, 99.6%; in the experiment on RXF 393 renal it was 107%; in the experiment on SF-268 CNS, 104%; in the experiment on SF-295 CNS it was 99.7%. For the same molecule, the growth in the experiment on SF-539 CNS is 97.1%; in the experiment with UACC-257 melanoma, 90.6%; in the experiment on HCT-15 colon, 95.2%; in the experiment on SNB-75 CNS it was 99.5%; with SNB-19 CNS, 94.5%; with U251 CNS it was 82.7%. Besides, the growth is 90.8% in the experiment on PC-3 prostate; 95.7% with SK-MEL-5 melanoma; 91% with UACC-62 melanoma; 104% with LOX IMVI melanoma; 108% with SK-MEL-28 melanoma.

As for `CCOC(=O)C(O)C(O)(c1ccccc1)c1ccccc1` (stereo not drawn), the growth is 98% with K-562 leukemia; 103% with MALME-3M melanoma; 94.4% in the experiment on MDA-MB-231 breast; 113% with RXF 393 renal; 95.4% in the experiment with SF-268 CNS; 95.6% in the experiment with SF-295 CNS. Moreover, the growth with SF-539 CNS is 94.5%; with UACC-257 melanoma it was 106%; in the experiment on M14 melanoma, 101%; in the experiment with HCT-15 colon, 98%; in the experiment on HT29 colon, 99.7%; with SNB-75 CNS, 89.7%. The growth in the experiment with SNB-19 CNS was 114%; with U251 CNS it was 97.3%; in the experiment on PC-3 prostate, 96.8%; with SK-MEL-5 melanoma, 97.6%; with UACC-62 melanoma it was 98.5%; in the experiment with LOX IMVI melanoma it was 102%. Also, the growth with SK-MEL-28 melanoma was 95.8%.

In the case of `Cc1nn(-c2ccccc2)c2c1C(c1ccc([N+](=O)[O-])cc1)C(C#N)=C(N)O2` (stereo not drawn), the growth is 111% with DU-145 prostate; 87.4% with MDA-MB-231 breast; 99.2% in the experiment with RXF 393 renal; 108% with SF-268 CNS; 95.9% in the experiment with SF-539 CNS; 88.1% with UACC-257 melanoma. The growth was 106% in the experiment on M14 melanoma; 106% in the experiment on HCT-15 colon; 105% in the experiment on HT29 colon; 87.7% in the experiment on SNB-75 CNS; 102% in the experiment with SNB-19 CNS; 110% in the experiment on U251 CNS. Also, the growth is 102% with PC-3 prostate, 122% in the experiment with SK-MEL-5 melanoma, 96.1% in the experiment on UACC-62 melanoma and 116% in the experiment with SK-MEL-28 melanoma.

For the molecule `CCN(CC)CCCNC(=O)c1ccc(N)cc1O`, the growth in the experiment on K-562 leukemia is 12.3%; in the experiment on MALME-3M melanoma, 91.2%; with MDA-MB-231 breast it was 94.6%; in the experiment on RXF 393 renal it was 91.3%; in the experiment on SF-268 CNS, 93.8%; in the experiment on SF-295 CNS it was 99.7%. Also, the growth in the experiment with SF-539 CNS was 98.4%; in the experiment with UACC-257 melanoma, 99.3%; with M14 melanoma it was 94.5%; in the experiment with HCT-15 colon, 96.1%; in the experiment on HT29 colon, 103%; in the experiment on SNB-75 CNS it was 113%. The growth was 106% in the experiment with SNB-19 CNS; 99% in the experiment with U251 CNS; 94.2% in the experiment on PC-3 prostate; 95.4% in the experiment with SK-MEL-5 melanoma; 97.9% in the experiment with UACC-62 melanoma; 90.6% in the experiment on LOX IMVI melanoma. The growth with SK-MEL-28 melanoma is 100%.

Regarding `CCCCCCNC(=O)c1cc(NCc2cc(O)ccc2O)ccc1O`, the growth with DU-145 prostate is 92.6%; in the experiment on MALME-3M melanoma it was 67.4%; in the experiment with MDA-MB-231 breast, 45.2%; in the experiment on RXF 393 renal it was 37.4%; in the experiment with SF-268 CNS, 53.8%; in the experiment with SF-295 CNS it was 95.8%. The growth is 11.8% in the experiment with SF-539 CNS; 56.1% with UACC-257 melanoma; 34.6% with HCT-15 colon; 91% with HT29 colon; 45.7% with SNB-75 CNS; 99.7% in the experiment on SNB-19 CNS. For the same molecule, the growth was 67.3% with U251 CNS; 42.6% in the experiment with PC-3 prostate; 90% with SK-MEL-5 melanoma; 56.3% in the experiment with UACC-62 melanoma; 67.7% in the experiment on LOX IMVI melanoma; 101% with SK-MEL-28 melanoma.

Consider `CN1CCN(C2=C(Cl)C(=O)c3ccccc3C2=O)CC1`, for which the growth in the experiment with K-562 leukemia was 23.1%; with MALME-3M melanoma it was 4.5% (active); with MDA-MB-231 breast, 41.6%; in the experiment on RXF 393 renal, 101%; in the experiment with SF-295 CNS, 84.1%; in the experiment with SF-539 CNS, 105%. Further, the growth in the experiment with UACC-257 melanoma was 56.5%; with HCT-15 colon, 33%; in the experiment with HT29 colon it was 66.7%; with SNB-75 CNS it was 90.9%; in the experiment with SNB-19 CNS, 93.1%; with U251 CNS, 87%. Besides, the growth with PC-3 prostate is 60.5%; in the experiment with SK-MEL-5 melanoma, 26.8%; in the experiment on UACC-62 melanoma it was 32.9%; in the experiment with LOX IMVI melanoma it was 11.4%; in the experiment on SK-MEL-28 melanoma it was 73.8%.

In the case of `Cc1ccc(C)c2c1C(=O)OC2=O`, the growth in the experiment on K-562 leukemia is 78.9%; in the experiment on MALME-3M melanoma it was 87.8%; in the experiment on MDA-MB-231 breast, 106%; with RXF 393 renal it was 127%; with SF-268 CNS, 98.8%; with SF-295 CNS, 96.2%. In addition, the growth in the experiment on SF-539 CNS was 99.7%; with UACC-257 melanoma it was 102%; in the experiment on M14 melanoma it was 102%; with HCT-15 colon it was 101%; in the experiment with HT29 colon, 93.1%; in the experiment on SNB-75 CNS, 91.2%. Besides, the growth with SNB-19 CNS is 107%; with U251 CNS it was 104%; with PC-3 prostate, 97.7%; in the experiment on SK-MEL-5 melanoma, 102%; in the experiment with UACC-62 melanoma, 101%; in the experiment with LOX IMVI melanoma, 98.4%. Moreover, the growth with SK-MEL-28 melanoma was 92.9%.
